Test [1] is described as follows: A CellTox Green Cytotoxicity Assay to monitor cytotoxicity in HEK293 cells - 32 hour (AID 1224881). Note: nearly all actives have a fitted effect of over 40% in size. The gist of the method: (§1)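 Each value comes from one timepoint of a single continuous run in which HEK293 cells with CellTox Green were exposed to compound for up to 40 h at 37 C, dye fluorescence rising with cell death.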
Test [2] is described as follows: A CellTox Green Cytotoxicity Assay to monitor cytotoxicity in HepG2 cells - 32 hour (AID 1224883). Note: nearly all actives have a fitted effect of over 50% in size. Put shortly:
(§2)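 Continuous culture of HepG2 cells with a membrane-impermeant DNA dye; rising fluorescence marks dead cells. Compound exposure lasted up to 40 h at 37 C, with reads every 8 h from 0 h.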

Test [3] in a line: A CellTox Green Cytotoxicity Assay to monitor cytotoxicity in HEK293 cells - 8 hour (AID 1224884). Note: nearly all actives have a fitted effect of over 35% in size. Put shortly:
as §1

Test [4] in a line: qHTS RealTime-Glo MT Cell Viability Assay in HepG2 cells - 16 hour (AID 1224885). Note: nearly all actives have a fitted effect of over 50% in size. The gist of the method: (§3)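 Tox21 10K library screened in qHTS format on HepG2 cells carrying RealTime-Glo reagents. Compounds were added after a 5 h preincubation, and the luminescent signal from continuous culture was measured repeatedly during 40 h treatment.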
In general terms: Quantitative high-throughput screening tests each substance at several concentrations.

The nature of test [5]: qHTS RealTime-Glo MT Cell Viability Assay in HEK293 cells - 24 hour (AID 1224886). For activity change, negative = cytotoxicity: top concentration of the series differs between compounds. Note: nearly all actives have a fitted effect of over 50% in size. Note: potency is the fitted concentration of half-maximal effect. The gist of the method: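 Luminescence generated by NanoLuc from substrate produced by living HEK293 cells served as the viability signal. Each value reflects the reading at its stated time point during continuous 40 h compound exposure at 37 C.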
Test [6] can be described thus: A CellTox Green Cytotoxicity Assay to monitor cytotoxicity in HEK293 cells - 16 hour (AID 1224888). Note: nearly all actives have a fitted effect of over 35% in size. The gist of the method: as §1
A short description of test [7]: qHTS RealTime-Glo MT Cell Viability Assay in HepG2 cells - 0 hour (AID 1224889). Note: nearly all actives have a fitted effect of over 50% in size. The gist of the method:
as §3

The nature of test [8]: A CellTox Green Cytotoxicity Assay to monitor cytotoxicity in HepG2 cells - 8 hour (AID 1224890). Note: nearly all actives have a fitted effect of over 45% in size. Put shortly:
as §2

The nature of test [9]: qHTS assay to identify small molecule antagonists of the estrogen receptor alpha (ER-alpha) signaling pathway using the BG1 cell line in the presence of 0.1 nM 17-beta-estradiol - cell viability counter screen (AID 1259241). Note: nearly all actives have a fitted effect of over 40% in size. The gist of the method: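 Following 5 days in phenol red-free medium with charcoal-stripped serum, VM7Luc4E2 cells received test compounds alongside 0.1 nM 17beta-estradiol (final) at 37C for 22 hr. Live cells were then quantified via protease-substrate fluorescence.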

The nature of test [10]: qHTS assay to identify small molecule antagonists of the androgen receptor (AR) signaling pathway using the MDA cell line in the presence of 0.5 nM R1881 - cell viability counter screen (AID 1259242). Note: nearly all actives have a fitted effect of over 45% in size. The gist of the method:
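Fluorescence from CellTiter-Fluor, which reports protease activity of live cells, was read 30 min after reagent addition to MDA-kb2 cells that had been incubated 16 hr with compound and 0.5 nM R1881.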

Test [11] addresses Estrogen receptor (Homo sapiens) (UniProt P03372). Description: qHTS assay to identify small molecule antagonists of the estrogen receptor alpha (ER-alpha) signaling pathway using the BG1 cell line in the presence of 0.1 nM 17-beta-estradiol (AID 1259244). Note: nearly all actives have a fitted effect of over 50% in size. The gist of the method:
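Quantitative high-throughput screen in VM7Luc4E2 cells: compound plus 0.1 nM E2 (final), 22 h, 37C, 5% CO2; ONE-Glo added, 30 min room temperature, luminescence measured.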

Test [12] in a line: qHTS assay to identify small molecule HDAC inhibitors (AID 1259364). Note: top concentration of the series differs between compounds; nearly all actives have a fitted effect of over 45% in size. Put shortly: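 Endogenous HDAC class I/II activity was measured in wild-type HCT-116 cells by HDAC-Glo luminescence after 2 h compound treatment.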
A short description of test [13]: qHTS assay to identify small molecule HDAC inhibitors - cell viability counter screen (AID 1259365). The gist of the method:
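HCT-116 wild-type, overnight attachment; 2hr drug exposure, 37C; CellTiter-Glo luminescent ATP readout after 30min RT.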

Test [14] is described as follows: qHTS assay to identify small molecule agonists of the sonic hedgehog signaling (Shh) pathway (AID 1259368; calls by dose curve;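 note: NIH/3T3-derived 3T3Gli1-Luc cells carrying a stable Gli1-driven firefly luciferase reporter; series mostly up to about 92 µM; nearly all actives have a fitted effect of over 15% in size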). Put shortly:
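Luminescent signal was taken as a measure of Gli1-controlled luciferase expression in stably transfected NIH/3T3-derived cells that had been treated for 24 hr with compounds delivered in DMSO.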

The nature of test [15]: qHTS assay to identify small molecule agonists of the sonic hedgehog signaling (Shh) pathway - cell viability counter screen (AID 1259366). Note: nearly all actives have a fitted effect of over 50% in size. Note: potency is the fitted concentration of half-maximal effect. Put shortly:
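Compounds in DMSO were pin-transferred onto 3T3 Gli1-Luc cells that had settled 4hr; plates then stood 24hr at 37C and 5% CO2. One hour before the end, CellTiter-Fluor was added and fluorescence recorded.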

Test [16] can be described thus: qHTS assay to identify small molecule antagonists of the sonic hedgehog signaling (Shh) pathway - cell viability counter screen (AID 1259367). Note: nearly all actives have a fitted effect of over 55% in size. Note: potency is the fitted concentration of half-maximal effect. Put shortly:
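After a 4 hr settling period, 3T3 Gli1-Luc cells were treated with DMSO-dissolved chemicals and conditioned medium, kept 24 hr at 37C in 5% CO2, and assayed for viability by CellTiter-Fluor fluorescence following 1 hr reagent incubation.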

Test [17] can be described thus: qHTS RealTime-Glo MT Cell Viability Assay in HEK293 cells - 8 hour (AID 1224887). For activity change, negative = cytotoxicity: top concentration of the series differs between compounds. Note: nearly all actives have a fitted effect of over 50% in size. Note: potency is the fitted concentration of half-maximal effect. The gist of the method: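 qHTS format; HEK293 cells with NanoLuc/prosubstrate reagent, 37 C/5% CO2 for 5 h pre-dosing; compounds 23 nL in DMSO; luminescence at each time point reflects viable cells.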
Test [18] deals with Androgen receptor (Homo sapiens) (UniProt P10275). Description: qHTS assay to identify small molecule antagonists of the androgen receptor (AR) signaling pathway using the MDA cell line in the presence of 0.5 nM R1881 (AID 1259243). Note: nearly all actives have a fitted effect of over 50% in size. Put shortly:
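Inhibition of R1881 (0.5 nM final) induced reporter signal was measured in human MDA-kb2 cells; note the MMTV promoter also responds to GR. Exposure lasted 16 hr at 37C.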

The nature of test [19]: qHTS assay to identify small molecule phospholipidosis (PLD) inducers (AID 1259344; active = well fitted curve in the direction sought with a large enough effect; an effect the other way counts as inactive or inconclusive). Put shortly:
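HepG2 cells grown on collagen I take up LipidTOX Red while exposed to compound for 24 h; after fixation they are imaged at 20x and pit metrics are extracted.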

The nature of test [20]: A CellTox Green Cytotoxicity Assay to monitor cytotoxicity in HepG2 cells - 0 hour (AID 1224882). Note: nearly all actives have a fitted effect of over 35% in size. Put shortly: as §2

Unmarked numbers belong to inactive results. Inconclusive results are not listed. Active and inactive are the calls of the source. Unless noted, calls come from the whole dose curve; as a rule, active = well fitted curve in the direction sought with a large enough effect in the repeat runs; inconclusive = weak or mixed curves; inactive = no such curve, though single readings can be large; an effect the other way counts as inactive or inconclusive.
% is set by controls: 0 for no effect and ±100 for the full control effect.

Chain of Estrogen receptor (Homo sapiens) (P03372 whole entry, looked up): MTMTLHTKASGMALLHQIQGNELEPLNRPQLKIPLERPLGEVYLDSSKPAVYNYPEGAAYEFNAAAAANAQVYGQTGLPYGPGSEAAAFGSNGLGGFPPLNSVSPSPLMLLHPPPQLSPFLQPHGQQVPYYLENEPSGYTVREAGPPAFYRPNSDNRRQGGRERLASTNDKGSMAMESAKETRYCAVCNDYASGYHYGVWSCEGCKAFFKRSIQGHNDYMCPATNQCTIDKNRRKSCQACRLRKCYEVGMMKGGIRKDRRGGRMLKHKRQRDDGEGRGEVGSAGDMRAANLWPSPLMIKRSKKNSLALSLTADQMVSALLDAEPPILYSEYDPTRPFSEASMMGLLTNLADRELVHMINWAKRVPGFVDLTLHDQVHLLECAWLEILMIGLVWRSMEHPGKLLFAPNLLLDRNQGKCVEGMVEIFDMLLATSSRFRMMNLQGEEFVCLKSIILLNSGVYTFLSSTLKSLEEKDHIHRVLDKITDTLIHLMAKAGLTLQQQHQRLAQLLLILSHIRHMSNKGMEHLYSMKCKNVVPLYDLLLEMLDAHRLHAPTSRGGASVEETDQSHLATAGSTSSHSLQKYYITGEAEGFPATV
Chain of Androgen receptor (Homo sapiens) (P10275 whole entry, looked up): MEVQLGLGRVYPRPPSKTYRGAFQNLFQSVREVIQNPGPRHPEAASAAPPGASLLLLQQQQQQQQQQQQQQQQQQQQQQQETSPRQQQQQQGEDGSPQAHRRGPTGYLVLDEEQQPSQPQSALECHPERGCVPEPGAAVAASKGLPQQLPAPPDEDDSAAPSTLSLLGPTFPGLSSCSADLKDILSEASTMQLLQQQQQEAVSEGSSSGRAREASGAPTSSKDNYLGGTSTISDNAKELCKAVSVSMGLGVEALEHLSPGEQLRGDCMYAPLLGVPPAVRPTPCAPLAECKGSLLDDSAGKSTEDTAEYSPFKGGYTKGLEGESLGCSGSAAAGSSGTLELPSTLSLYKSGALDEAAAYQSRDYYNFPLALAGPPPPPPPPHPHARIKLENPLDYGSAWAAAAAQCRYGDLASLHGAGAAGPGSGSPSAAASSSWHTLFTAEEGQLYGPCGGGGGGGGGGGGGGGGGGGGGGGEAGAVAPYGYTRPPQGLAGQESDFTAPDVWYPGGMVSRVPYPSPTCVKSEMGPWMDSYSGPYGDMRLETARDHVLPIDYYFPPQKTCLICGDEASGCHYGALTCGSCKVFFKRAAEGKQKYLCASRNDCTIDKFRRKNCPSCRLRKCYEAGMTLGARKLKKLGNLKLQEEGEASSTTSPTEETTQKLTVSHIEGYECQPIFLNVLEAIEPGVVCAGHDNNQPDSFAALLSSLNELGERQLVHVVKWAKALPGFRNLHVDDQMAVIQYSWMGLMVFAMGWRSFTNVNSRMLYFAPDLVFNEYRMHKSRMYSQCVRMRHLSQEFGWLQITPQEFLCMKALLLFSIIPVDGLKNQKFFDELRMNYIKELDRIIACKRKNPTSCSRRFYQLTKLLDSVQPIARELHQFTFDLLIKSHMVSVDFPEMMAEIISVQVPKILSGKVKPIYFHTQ

As for `CC(Cc1ccccc1)NCCn1cnc2c1c(=O)n(C)c(=O)n2C` (stereo not drawn), the Potency result in test [1], in [2], in test [3], in test [4], in [6] and in [8] was “inactive” each time. For the same molecule, the Potency result in [10], in [11] and in test [12] was “inactive” in each case. Also, in test [5], the Potency is 21.6 µM (active). Moreover, the call in test [7], in test [9], in [13] and in [14] was inactive.
Take `CCOc1cc(OP(=S)(OC)OC)nc(CC)n1`: the Potency result in [1], in test [2], in [3], in test [5], in test [8] and in test [10] was “inactive” in each case. Also, the Potency entry in [11], in [12], in test [15] and in [16] was “inactive” in each case. Further, the call in [7], in [9] and in test [13] was inactive.
Regarding `Cc1ccc2c(c1)C1CN(C)CCC1N2` (stereo not drawn), the results for the cytotoxicity increase in test [1], in test [2] and in test [8] were -4.65% [at 15.8 µM], 14.3% [at 15.8 µM] and 11.9% [at 15.8 µM], respectively. Also, the activity change, negative = cytotoxicity in [5] is -0.194% [at 15.8 µM]; in test [17], 1.42% [at 15.8 µM]; in test [7], -0.0575% [at 15.8 µM]; in test [9] it was -3.08% [at 19 µM]; in test [13] it was 1.1% [at 19 µM]. Moreover, the activity change in [6] was -0.0479% [at 15.8 µM, hits give high values]; in test [14], 0.824% [at 18.9 µM]. The viability change, negative = cytotoxic in test [10] is -1.32% [at 19 µM]; in test [15], -5.79% [at 19 µM]; in test [16], 5.33% [at 19 µM]. The activity change, negative = inhibition is -0.7% [at 19 µM] in [11] and -0.403% [at 19 µM] in [12].
Take `c1ccc2c(c1)CCNC2`: the Potency entry in test [1], in [2], in test [4], in test [17], in test [6] and in [8] was “inactive” each time. Besides, the Potency entry in test [10], in [12], in [15] and in test [16] was “inactive” throughout. Also, the outcome in [7], in test [9], in test [13] and in test [14] was inactive.
Regarding `C=C1C[C@@H]2[C@H](CC[C@]3(C)C(=O)CC[C@@H]23)[C@@]2(C)C=CC(=O)C=C12`, the Potency entry in test [1], in test [2], in test [3], in test [4], in test [5] and in test [17] was “inactive” each time. Moreover, the Potency result in test [6], in test [8], in [10], in [11], in test [15] and in test [16] was “inactive” each time. Moreover, the result in test [9], in test [13] and in test [14] was inactive.
Regarding `COc1cccc([C@@]2(O)CCCC[C@@H]2CN(C)C)c1`, the Potency result in test [1], in test [2], in [4], in test [5], in [17] and in [6] was “inactive” throughout. The Potency result in [8], in [10], in test [18], in test [11], in test [19] and in test [12] was “inactive” throughout. The Potency result in test [15] and in [16] was “inactive” throughout. Moreover, the outcome in test [7] and in [9] was inactive.
Regarding `O=C(Cl)c1ccccc1`, the Potency entry in [1], in test [2], in test [3], in test [5], in test [8] and in test [10] was “inactive” in each case. Further, the Potency result in test [11], in test [15] and in test [16] was “inactive” each time. For the same molecule, the molecule was called inactive in [7], in test [9] and in [13].
For the molecule `Cn1c(N)nc2c3cccnc3ccc21`, the call in test [20], in test [7], in test [13] and in test [14] was inactive. In addition, the Potency result in [2], in test [3], in [4], in test [5], in test [8] and in test [10] was “inactive” in each case. Moreover, the Potency entry in [11] and in test [12] was “inactive” each time. Further, the Potency in test [15] and in test [16] was 26 µM (active) in each case.
Regarding `Cc1ccc(-c2nc3ccc(C)cn3c2CC(=O)N(C)C)cc1`, the Potency entry in test [1], in test [2], in test [3], in test [4], in test [17] and in test [6] was “inactive” in each case. In addition, the Potency result in [8], in test [10], in test [11], in test [19] and in [12] was “inactive” each time. In addition, the call in test [7], in test [9], in test [13] and in test [14] was inactive.
In the case of `CCOC(=O)C(Cl)Cc1cc(-n2nc(C)n(C(F)F)c2=O)c(F)cc1Cl` (stereo not drawn), the Potency entry in [1], in [2], in [3], in test [5], in [6] and in [8] was “inactive” in each case. In addition, the Potency entry in test [10], in test [11], in [12], in [15] and in [16] was “inactive” in each case. Further, in [17], the Potency is 49 µM (active). Also, the call in test [7], in test [9], in test [13] and in test [14] was inactive.
As for `C=CCc1cc(OC)c2c(c1)OCO2`, the result in [20], in test [7], in test [9], in test [13] and in test [14] was inactive. The Potency result in [2], in [3], in [4], in [5], in test [17] and in test [8] was “inactive” each time. For the same molecule, the Potency result in test [10], in [15] and in test [16] was “inactive” each time.

The values are drawn from PubChem BioAssay (Tox21).
